From PubChem BioAssay
For part of these data: Potency and affinity values are given separately. Active and inactive are the calls of the source.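 How the source made its calls, unless noted: active means calcium signal rise above buffer-control mean plus 5 SD in both duplicates, and also a hit in the primary screen; inactive means the rest.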

Experiments:
[1] = tested on: TRPC4 beta (transient receptor potential cation channel C4), mouse; experiment: activators of mouse TRPC4 channel, confirmation, cell-based, Fluo4 calcium, HEK293 TRPC4beta/mu-opioid, duplicates, 10 µM (AID 2426;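 active means fluorescence ratio normalized to control raised more than 50% in primary screen plus both repeat runs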); details: Fluo4 calcium fluorescence, at 10 µM; active compounds read high
[2] = tested on: transient receptor potential cation channel C4 beta (TRPC4), mouse; experiment: activators of mouse TRPC4 channel, confirmation, cell-based, second round, Fluo4, HEK293 TRPC4beta/mu-opioid, 1 µM (AID 2461;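 active means primary screen active and over 50% activation in each of two duplicate runs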); details: Fluo4 calcium fluorescence, at 1 µM; active compounds read high
[3] = tested on: TRPC4 (transient receptor potential cation channel C4 beta), mouse; experiment: positive allosteric modulators of mouse TRPC4, confirmation, cell-based, second round, Fluo-4, HEK293 TRPC4beta/mu-opioid, 1 µM (AID 2554;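 active means primary screen hit whose fluorescence ratio, in both repeats, exceeds the weak agonist control mean by 3 SD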); details: DAMGO EC20, Fluo-4 calcium flux, at 1 µM; active compounds read high
[4] = tested on: TRPC4 beta (transient receptor potential cation channel C4), mouse; experiment: positive allosteric modulators of mouse TRPC4, confirmation, cell-based, Fluo-4, HEK293 TRPC4beta/mu-opioid (AID 2555;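 active means primary screen hit whose calcium fluorescence ratio, in both repeats, exceeds the weak agonist control mean by 3 SD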); details: DAMGO EC20, Fluo-4 calcium flux, at 10 µM; active compounds read high
[5] = molecular target: Short transient receptor potential channel 4 (Mus musculus) (UniProt Q9QUQ5); experiment: inhibitors of mouse TRPC4 channel, confirmation, cell-based, Fluo4, HEK293 TRPC4beta/mu-opioid (AID 2636;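 active means calcium signal cut by more than 3 SD below the full-agonist control yet still positive, in both repeats and the earlier primary screen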); details: DAMGO, Fluo4 calcium flux, at 10 µM; active compounds read high
Chain of Short transient receptor potential channel 4 (Mus musculus) (Q9QUQ5 whole entry, looked up): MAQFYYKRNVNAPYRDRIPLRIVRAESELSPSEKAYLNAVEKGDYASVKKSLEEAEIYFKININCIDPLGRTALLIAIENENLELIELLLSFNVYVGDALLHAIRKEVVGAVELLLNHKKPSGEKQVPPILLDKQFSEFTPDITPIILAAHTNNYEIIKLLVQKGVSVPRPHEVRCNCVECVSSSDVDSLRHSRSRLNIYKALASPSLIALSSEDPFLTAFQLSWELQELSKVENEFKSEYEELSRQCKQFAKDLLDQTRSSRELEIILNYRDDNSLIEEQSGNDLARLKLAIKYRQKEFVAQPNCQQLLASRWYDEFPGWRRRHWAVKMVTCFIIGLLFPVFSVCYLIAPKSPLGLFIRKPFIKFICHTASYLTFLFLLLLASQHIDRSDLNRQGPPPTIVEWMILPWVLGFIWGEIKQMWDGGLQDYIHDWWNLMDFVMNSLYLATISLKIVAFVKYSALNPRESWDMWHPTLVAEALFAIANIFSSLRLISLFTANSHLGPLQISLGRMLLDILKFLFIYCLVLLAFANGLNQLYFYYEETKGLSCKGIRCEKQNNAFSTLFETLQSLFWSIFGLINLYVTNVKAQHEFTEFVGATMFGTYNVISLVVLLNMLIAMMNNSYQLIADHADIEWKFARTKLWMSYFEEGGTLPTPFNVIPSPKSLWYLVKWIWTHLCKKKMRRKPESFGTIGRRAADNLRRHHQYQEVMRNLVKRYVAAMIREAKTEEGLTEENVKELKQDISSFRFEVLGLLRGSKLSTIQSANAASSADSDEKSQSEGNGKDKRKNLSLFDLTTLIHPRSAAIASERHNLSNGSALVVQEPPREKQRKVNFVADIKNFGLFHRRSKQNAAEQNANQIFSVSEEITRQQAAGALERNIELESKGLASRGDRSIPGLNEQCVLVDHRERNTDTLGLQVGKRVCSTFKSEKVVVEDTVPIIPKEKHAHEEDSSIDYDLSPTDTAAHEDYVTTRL

[6] = molecular target: Short transient receptor potential channel 4 (Mus musculus) (UniProt Q9QUQ5); experiment: inhibitors of mouse TRPC4 channel, confirmation, cell-based, second round, Fluo4, HEK293 TRPC4beta/mu-opioid, 1 µM (AID 2637;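 active means calcium signal ratio cut to more than 3 SD under the fully stimulated control mean yet still positive, in both repeats and the primary screen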;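 on inhibition: percent of integrated ratio relative to wells lacking test compound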); details: Fluo4 calcium flux, DAMGO, at 1 µM; active compounds read high
[7] = molecular target: Short transient receptor potential channel 4 (Mus musculus) (UniProt Q9QUQ5); experiment: mouse TRPC4 channel activators, dose response, cell-based, HEK293 TRPC4/mu-opioid, Fluo-4 calcium (AID 434937;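 active means primary screen activator hit with a dose response curve and TRPC4 channel activation at any tested dose; inactive means no activation, no dose response, or not a primary hit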)
[8] = molecular target: Short transient receptor potential channel 4 (Mus musculus) (UniProt Q9QUQ5); experiment: TRPC4 positive allosteric modulators, dose response, cell-based, HEK293 TRPC4/mu-opioid, Fluo-4 calcium, EC20 DAMGO (AID 434941;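 active means earlier screen potentiator hit that boosts the TRPC4 ion channel at some dose, with a dose response; inactive means no potentiation, no dose response, or not a prior hit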;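 further: calcium entry triggered by an EC20 dose of DAMGO at the co-expressed mu-opioid receptor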)
[9] = molecular target: Short transient receptor potential channel 6 (Mus musculus) (UniProt Q61143); experiment: inhibition of mouse TRPC6 channel, confirmation, selectivity assay for TRPC4 inhibitor project, cell-based, HEK293, membrane potential dye, duplicate (AID 434948;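 active means active in primary screen and both duplicates, each dropping signal beyond three positive-control SD with fluorescence still positive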); details: HEK293 TRPC6, membrane potential dye fluorescence, at 10 µM; inhibition: active compounds read high, stimulated with maximal-effect acetylcholine unless noted; outcome: stimulated with maximal-effect acetylcholine unless noted
Chain of Short transient receptor potential channel 6 (Mus musculus) (Q61143 whole entry, looked up): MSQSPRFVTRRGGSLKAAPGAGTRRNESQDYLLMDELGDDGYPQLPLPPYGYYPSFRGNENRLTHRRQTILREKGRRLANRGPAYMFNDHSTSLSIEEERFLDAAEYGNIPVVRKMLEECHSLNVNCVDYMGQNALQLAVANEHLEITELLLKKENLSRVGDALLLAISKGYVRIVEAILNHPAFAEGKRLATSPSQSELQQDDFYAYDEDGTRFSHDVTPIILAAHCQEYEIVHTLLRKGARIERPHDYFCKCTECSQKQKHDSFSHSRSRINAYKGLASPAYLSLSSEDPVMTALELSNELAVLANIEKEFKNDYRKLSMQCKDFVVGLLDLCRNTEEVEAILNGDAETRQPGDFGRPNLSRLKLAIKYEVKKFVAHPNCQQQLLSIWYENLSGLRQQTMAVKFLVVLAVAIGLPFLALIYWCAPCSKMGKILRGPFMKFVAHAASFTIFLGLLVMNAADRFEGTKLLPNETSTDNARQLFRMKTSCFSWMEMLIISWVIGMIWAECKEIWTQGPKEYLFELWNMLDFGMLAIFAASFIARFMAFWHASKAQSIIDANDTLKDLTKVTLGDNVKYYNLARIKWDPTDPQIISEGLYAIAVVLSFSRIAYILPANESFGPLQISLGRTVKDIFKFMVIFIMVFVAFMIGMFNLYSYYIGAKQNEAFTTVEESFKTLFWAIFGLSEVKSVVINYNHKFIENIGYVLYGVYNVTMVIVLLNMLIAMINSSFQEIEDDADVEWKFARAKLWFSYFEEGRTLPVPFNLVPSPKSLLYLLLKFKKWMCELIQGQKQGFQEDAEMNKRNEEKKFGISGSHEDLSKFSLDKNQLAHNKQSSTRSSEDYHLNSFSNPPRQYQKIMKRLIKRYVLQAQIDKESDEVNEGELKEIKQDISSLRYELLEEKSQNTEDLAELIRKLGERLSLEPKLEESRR

[10] = molecular target: Short transient receptor potential channel 6 (Mus musculus) (UniProt Q61143); experiment: activation of mouse TRPC6 channel, confirmation, selectivity assay for TRPC4 activator project, cell-based, HEK293, membrane potential dye, duplicate (AID 434950;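 active means membrane potential signal rise above negative control mean plus 3 SD in both duplicates, also active in the earlier TRPC4 screen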); details: HEK293 TRPC6, membrane potential fluorescence, at 10 µM; active compounds read high
[11] = molecular target: Short transient receptor potential channel 6 (Mus musculus) (UniProt Q61143); experiment: TRPC6 potentiation by TRPC4 potentiator hits, confirmation, selectivity assay for TRPC4 potentiator project, HEK293 cells, membrane potential dye, duplicate (AID 434952;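 active means compound raising the membrane signal above positive-control mean plus 3 SD in both repeats, and a primary screen hit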); details: HEK293 TRPC6, membrane potential dye fluorescence, at 10 µM; maximal acetylcholine added after compound unless noted
[12] = molecular target: Short transient receptor potential channel 4 (Mus musculus) (UniProt Q9QUQ5); experiment: calcium flux activators in TRPC4/5HT1a cells, counter-screen for TRPC4 activator project, cell-based, second counter screen, HEK293 TRPC4/5HT1a, Fluo-4 (AID 434977); details: Fluo-4 calcium flux, at 10 µM; active compounds read high
[13] = calcium flux inhibitors in TRPC4/5HT1a cells, confirmation, counter-screen for TRPC4 inhibitor project, cell-based, second counter screen, HEK293 TRPC4/5HT1a, Fluo-4 (AID 434978;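 active means primary screen active whose calcium signal fell more than 3 SD beyond the full-serotonin control mean in both duplicate plates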;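 on outcome: serotonin given first at submaximal then at maximal dose after compound preincubation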); details: Fluo-4 calcium flux, at 10 µM; inhibition: active compounds read high, serotonin added to trigger calcium flux unless noted; outcome: serotonin added to trigger calcium flux unless noted
[14] = tested on: TRPC4 (mouse), co-expressed with 5HT1a in HEK293; experiment: calcium flux potentiators in TRPC4/5HT1a cells, confirmation, counter-screen for TRPC4 potentiator project, cell-based, second counter screen, HEK293 TRPC4/5HT1a, Fluo-4 (AID 434979;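 active means signal rise over 3 SD above mean of control wells given weak agonist, in both repeats and first screen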); details: Fluo-4 calcium flux, at 10 µM; outcome: serotonin added at its EC20 dose unless noted; potentiation: active compounds read high, serotonin added at its EC20 dose unless noted
[15] = calcium flux activation in mu-opioid HEK293 cells, confirmation, counter-screen for TRPC4 activator project, cell-based, HEK293 mu-opioid receptor line (AID 449723;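 active means hit in primary screen, with calcium signal over 5 SD above buffer well mean in both duplicates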;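 further: counter screen cells carry the mu-opioid receptor alone and lack TRPC4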); details: Fluo-4 calcium fluorescence, at 10 µM; active compounds read high
[16] = calcium flux enhancement in mu-opioid HEK293 cells, confirmation, counter-screen for TRPC4 allosteric potentiator project, cell-based, HEK293 mu-opioid receptor line (AID 449724;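 active means calcium signal rise more than 3 SD above the low-dose agonist control mean, in both duplicate plates and the primary screen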); details: Fluo-4 calcium flux, at 10 µM; compound added before EC20 DAMGO stimulus unless noted
[17] = molecular target: Short transient receptor potential channel 4 (Mus musculus) (UniProt Q9QUQ5); experiment: mouse TRPC4 channel inhibitors, dose response, cell-based, HEK293 TRPC4/mu-opioid, Fluo-4 calcium (AID 434942;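 active means primary screen inhibitor hit that blocks the TRPC4 channel at some tested dose, yielding a dose curve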)

CCN(CC)CC(=O)Nc1ccc(Cl)cc1C(=O)c1ccccc1
active: inhibition [5] 89% | inhibition [13] 33.6%
inactive: outcome [1] | outcome [2] | outcome [3] | outcome [4] | outcome [6] | outcome [7] | outcome [8] | outcome [9] | outcome [10] | outcome [11] | outcome [12] | outcome [14] | outcome [15] | outcome [16]

O=C(CN1CCCC1)Nc1ccc(Cl)cc1C(=O)c1ccccc1
active: inhibition [5] 90% | inhibition [13] 21.8%
inactive: outcome [1] | outcome [2] | outcome [3] | outcome [4] | outcome [6] | outcome [7] | outcome [8] | outcome [9] | outcome [10] | outcome [11] | outcome [12] | outcome [14] | outcome [15] | outcome [16]

COc1ccc2[nH]cc(CCN(C)C)c2c1
inactive: outcome [1] | outcome [2] | outcome [4] | outcome [5] | outcome [6] | outcome [7] | outcome [17] | outcome [9] inactive [setting not given] | outcome [10] | outcome [11] inactive [setting not given] | outcome [12] | outcome [13] inactive [setting not given] | outcome [14] inactive [setting not given] | outcome [15] | outcome [16] inactive [setting not given]
active: potentiation [3] 7%

Cc1ccsc1C(=O)C1CCCN(Cc2ccccc2O)C1 (stereo not given)
inactive: outcome [1] | outcome [2] | outcome [3] | outcome [4] | outcome [6] | outcome [7] | outcome [8] | outcome [9] | outcome [10] | outcome [11] | outcome [12] | outcome [14] | outcome [15] | outcome [16]
active: inhibition [5] 84% | inhibition [13] 44.9%

O=C(Cc1ccccc1)N1CCN(Cc2cccc(Br)c2)CC1
inactive: outcome [1] | outcome [2] | outcome [3] | outcome [4] | outcome [6] | outcome [7] | outcome [8] | outcome [9] | outcome [10] | outcome [11] | outcome [12] | outcome [14] | outcome [15] | outcome [16]
active: inhibition [5] 81% | inhibition [13] 37.8%

CCCCc1ncc(CN2CCCC(C(=O)c3ccc(SC)cc3)C2)[nH]1 (stereo not given)
active: inhibition [5] 90% | inhibition [6] 45% | inhibition [13] 41.9%
inactive: outcome [1] | outcome [2] | outcome [3] | outcome [4] | outcome [7] | outcome [8] | outcome [9] | outcome [10] | outcome [11] | outcome [12] | outcome [14] | outcome [15] | outcome [16]

CCOC(=O)C1(CCc2ccccc2)CCN(Cc2cccc3c2OCO3)CC1
active: inhibition [5] 102%
inactive: outcome [1] | outcome [2] | outcome [3] | outcome [4] | outcome [6] | outcome [7] | outcome [8] | outcome [9] | outcome [10] | outcome [11] | outcome [12] | outcome [13] | outcome [14] | outcome [15] | outcome [16]

Cc1cc(OC(C)C(=O)NCc2ccncc2)c2c3c(c(=O)oc2c1)CCCC3 (stereo not given)
inactive: outcome [1] | outcome [2] | outcome [3] | outcome [4] | outcome [5] | outcome [6] | outcome [7] | outcome [8] | outcome [17] | outcome [9] | outcome [10] | outcome [11] | outcome [12] | outcome [13] | outcome [14] | outcome [15] | outcome [16]

COc1cccc(O)c1CN1CCCC(C(=O)c2sccc2C)C1 (stereo not given)
inactive: outcome [1] | outcome [2] | outcome [3] | outcome [4] | outcome [7] | outcome [8] | outcome [9] | outcome [10] | outcome [11] | outcome [12] | outcome [14] | outcome [15] | outcome [16]
active: inhibition [5] 94% | inhibition [6] 40% | inhibition [13] 29.8%

COc1ccc(O)c(CN2CCCC(C(=O)c3sccc3C)C2)c1 (stereo not given)
active: inhibition [5] 92% | inhibition [13] 29.4%
inactive: outcome [1] | outcome [2] | outcome [3] | outcome [4] | outcome [6] | outcome [7] | outcome [8] | outcome [9] | outcome [10] | outcome [11] | outcome [12] | outcome [14] | outcome [15] | outcome [16]

CCOC(=O)C1(CCc2ccccc2)CCN(Cc2ccco2)CC1
inactive: outcome [1] | outcome [2] | outcome [3] | outcome [4] | outcome [6] | outcome [7] | outcome [8] | outcome [9] | outcome [10] | outcome [11] | outcome [12] | outcome [13] | outcome [14] | outcome [15] | outcome [16]
active: inhibition [5] 94%

CCN1CCN(Cc2cc(Br)ccc2O)CC1
active: potentiation [3] 19% | potentiation [4] 22% | potentiation [14] 16.8%
inactive: outcome [1] | outcome [2] | outcome [5] | outcome [6] | outcome [7] | outcome [17] | outcome [9] | outcome [10] | outcome [11] | outcome [12] | outcome [13] | outcome [15] | outcome [16]

CCN(CC)c1ccc([N+](=O)[O-])c2cccnc12
inactive: outcome [1] | outcome [2] | outcome [3] | outcome [4] | outcome [6] | outcome [7] | outcome [8] | outcome [9] | outcome [10] | outcome [11] | outcome [12] | outcome [14] | outcome [15] | outcome [16]
active: inhibition [5] 93% | inhibition [13] 28%

CC(=O)OC1(c2ccccc2)CCN(C2CCCCC2)CC1C (stereo not given)
active: inhibition [5] 91%
inactive: outcome [1] | outcome [2] | outcome [3] | outcome [4] | outcome [6] | outcome [7] | outcome [8] | outcome [9] inactive [setting not given] | outcome [10] | outcome [11] inactive [setting not given] | outcome [12] | outcome [13] inactive [setting not given] | outcome [14] inactive [setting not given] | outcome [15] | outcome [16] inactive [setting not given]
